Compound activity as filed in PubChem BioAssay.
Compounds with a hit are over-represented: about 3.4% of the library has one in this group of screens.
FBW7 activator: activators of human E3 ligase FBW7 | normalized activity (activation), % at 26.1 µM | 650,000 compounds, 0.13% hits | AlphaScreen FBW7–phospho-cyclin E peptide binding, activator screen; in the data active = normalized activity above about 1.9%;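 note: purified mutant Fbw7 with reduced substrate affinity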
TEAD-YAP inh: TEAD-YAP interaction inhibition. HEK-TIYL cells, TEAD-Gal4/YAP UAS-luciferase luminescence. inhibition, % at 9.12 µM. 640,000 compounds, 1.4% hits. AID 1259422; in the data active = inhibition above about 32%;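 note: 0% = median of test compound wells and 100% = reference inhibitor wells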
GPR151 activ: activates the human receptor GPR151. Q8TDV0. PathHunter beta-arrestin GPR151 cells, luminescence. activation, % at 11.2 µM. 650,000 compounds, 1% hits; in the data active = activation above about 4.9%;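 note: 0% = median of compound wells and 100% = cells with positive control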
MITF inh: human MITF inhibition, primary screen | O75030 | AlphaScreen MITF homodimerization, bead proximity signal | inhibition, % at 2.6 µM | 650,000 compounds, 0.91% hits | AID 1259374; in the data active = inhibition above about 50%;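 note: 0% = vehicle wells with protein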
Target sequence (O75030 whole entry, looked up): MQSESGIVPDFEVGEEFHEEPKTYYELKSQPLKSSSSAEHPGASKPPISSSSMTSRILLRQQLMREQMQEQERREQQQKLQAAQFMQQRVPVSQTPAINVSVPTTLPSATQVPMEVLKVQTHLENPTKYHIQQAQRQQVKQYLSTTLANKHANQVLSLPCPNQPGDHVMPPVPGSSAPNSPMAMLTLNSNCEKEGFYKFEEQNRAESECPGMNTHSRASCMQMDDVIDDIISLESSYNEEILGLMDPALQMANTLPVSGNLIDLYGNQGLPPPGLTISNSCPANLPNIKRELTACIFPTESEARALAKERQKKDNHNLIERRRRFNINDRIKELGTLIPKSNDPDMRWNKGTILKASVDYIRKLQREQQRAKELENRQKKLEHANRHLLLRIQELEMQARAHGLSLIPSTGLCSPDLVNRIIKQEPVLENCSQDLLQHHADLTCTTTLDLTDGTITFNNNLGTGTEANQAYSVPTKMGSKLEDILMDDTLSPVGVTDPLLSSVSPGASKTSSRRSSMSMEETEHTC
* marks the source's active call; other numbers are inactive results.

Screening C=CCN(c1ccccc1)S(=O)(=O)c1ccc(F)c(C(=O)Nc2ccc(CC)cc2)c1 returned FBW7 activator -0.2, TEAD-YAP inh 31.6, GPR151 activ 1.3 and MITF inh 4.4.
Screening CN(C)c1ccc(/C=N/Nc2cccc3cccnc23)cc1 returned FBW7 activator 0.4, TEAD-YAP inh 37.4*, GPR151 activ -4.6 and MITF inh 4.7.
Screening O=C(O)c1cc(Br)cc2c1N[C@@H](c1ccc(F)cc1)[C@H]1CC=C[C@@H]21 returned FBW7 activator -0.4, TEAD-YAP inh -3.4, GPR151 activ -1.2 and MITF inh 78.5*.
Screening CC(SCc1nc2sc3c(c2c(=O)[nH]1)CCCC3)C(=O)O (centres undefined) returned FBW7 activator 0.5, TEAD-YAP inh 0.9, GPR151 activ -1.4 and MITF inh 18.0.
CCOC(=O)CSc1ccc(C(=O)N2CCN(c3ccc(OC)cc3)CC2)cc1[N+](=O)[O-] was read as FBW7 activator 0.2, TEAD-YAP inh -2.5, GPR151 activ 1.4 and MITF inh -13.2.
For Cn1cnc([N+](=O)[O-])c1NCc1ccc(Cl)cc1 the results were FBW7 activator 0.0, TEAD-YAP inh 2.5, GPR151 activ 0.8 and MITF inh 0.3.
Screening CC(C)(C)OC(=O)NC(CCNC=C1C(=O)OC(C)(C)OC1=O)C(=O)O (centres undefined) returned FBW7 activator 0.0, TEAD-YAP inh 8.5, GPR151 activ -0.9 and MITF inh 70.6*.
For Cc1ccc2nc(-c3ccc(C)c(N)c3)oc2c1 the results were FBW7 activator 0.7, TEAD-YAP inh 54.6*, GPR151 activ -8.0 and MITF inh 11.0.
`CCOc1cc(C2C(C(=O)OCCSCC)=C(C)NC3=C2C(=O)CC(c2ccc(OC)cc2)C3)ccc1OC(C)=O` (centres undefined) gave FBW7 activator -0.1, TEAD-YAP inh 9.1, GPR151 activ -0.8 and MITF inh 1.6.
O=C(NC1CCCC1)C1CCC(=O)N1C1CCCCC1 (centres undefined) was read as FBW7 activator 0.0, TEAD-YAP inh 3.8, GPR151 activ 3.8 and MITF inh 4.1.
CCOc1ccc(S(=O)(=O)NCc2ccccc2)c2ccccc12 was read as FBW7 activator 0.1, TEAD-YAP inh 5.3, GPR151 activ -1.2 and MITF inh -3.6.
For COc1ccc(CCNc2nc(-c3ccc(OC)cc3)nc3c2ncn3C(C)C)cc1 the results were FBW7 activator -0.1, TEAD-YAP inh -1.0, GPR151 activ 0.7 and MITF inh 0.0.
`CC(C)n1cnc2c(NC3CCN(Cc4ccccc4)CC3)nc(-c3ccc(C(=O)N4CCN(C)CC4)cc3)nc21` gave FBW7 activator 0.1, TEAD-YAP inh 58.0*, GPR151 activ 1.7 and MITF inh -1.4.
`CN(C1=C(Cl)C(=O)N(c2ccc(I)cc2)C1=O)c1ccccc1` gave FBW7 activator -0.1, TEAD-YAP inh 56.0*, GPR151 activ 0.2 and MITF inh 22.7.
`COc1ccc(CC(=O)N2CCC(c3nc(C)ncc3-c3ccncc3)CC2)cc1` gave FBW7 activator 2.4*, TEAD-YAP inh -17.4, GPR151 activ 0.0 and MITF inh 16.6.
Cc1ccccc1NC(=O)Cn1c(C)cc(=O)c2ccccc21 was read as FBW7 activator 0.2, TEAD-YAP inh 38.8*, GPR151 activ 0.6 and MITF inh 5.2.
CCCCOc1c(Br)cc(C2NC(=O)NC(C)=C2C(=O)OC)cc1OC (centres undefined) was read as FBW7 activator 0.2, TEAD-YAP inh 35.0*, GPR151 activ 1.4 and MITF inh 9.3.
`COc1ccc(OC)c(CNCc2ccc3c(c2)OCO3)c1` gave FBW7 activator 0.0, TEAD-YAP inh -8.6, GPR151 activ -1.0 and MITF inh 36.9.
`Cc1ccc(S(=O)(=O)Nc2ccccc2C(=O)Nc2nc(-c3ccc(F)cc3)cs2)cc1` gave FBW7 activator -0.2, TEAD-YAP inh 54.3*, GPR151 activ 2.1 and MITF inh 0.0.
O=C(c1cnn(-c2ccccc2)c1-n1cccc1)N1CCN(c2ccccn2)CC1 was read as FBW7 activator 0.2, TEAD-YAP inh 9.1, GPR151 activ 0.2 and MITF inh 17.3.
`Cc1ccccc1NC(=O)c1cc(Cl)ccc1O` gave FBW7 activator 0.0, TEAD-YAP inh 42.3*, GPR151 activ -7.1 and MITF inh -22.5.
`COc1ccc(Cl)cc1-n1c(SCc2ccccc2F)nc2[nH]ncc2c1=O` gave FBW7 activator -0.2, TEAD-YAP inh -10.6, GPR151 activ 1.0 and MITF inh -1.5.
O=C(Nc1cccc2ccccc12)c1cc(Cl)ccc1O was read as FBW7 activator 0.3, TEAD-YAP inh 63.5*, GPR151 activ -2.3 and MITF inh 9.2.
Screening Cc1ccc(OCC(=O)N/N=C/c2cc3c(cc2[N+](=O)[O-])OCO3)cc1C returned FBW7 activator -0.1, TEAD-YAP inh 5.6, GPR151 activ -1.2 and MITF inh 18.3.
COc1ccccc1NC(=O)Cn1cnc2sc(C(=O)Nc3ccc(C(F)(F)F)cc3)c(C)c2c1=O was read as FBW7 activator 2.2*, TEAD-YAP inh -6.1, GPR151 activ -0.1 and MITF inh 6.0.
CCOc1cc(S(=O)(=O)N2CCc3ccccc32)ccc1Cl was read as FBW7 activator -0.1, TEAD-YAP inh -0.7, GPR151 activ -1.6 and MITF inh -1.1.
`CCCCCCC(=O)Oc1ccc2cc(OC(=O)CCCCCC)ccc2c1` gave FBW7 activator 0.1, TEAD-YAP inh -2.1, GPR151 activ -0.4 and MITF inh 0.9.
COc1cc(NC(=O)c2csc(-c3ccc(C(N)=O)cc3)n2)cc(OC)c1OC was read as FBW7 activator -0.1, TEAD-YAP inh 36.4*, GPR151 activ 0.9 and MITF inh -2.6.
OCCC1CCCCN1c1ccnc2c(-c3cccc(F)c3)cnn12 (centres undefined) was read as FBW7 activator -0.2, TEAD-YAP inh 93.3*, GPR151 activ 0.4 and MITF inh -18.4.
For CC(=O)Nc1ccc(Nc2nc(N3CCN(c4ccccn4)CC3)ncc2C)cc1 the results were FBW7 activator 0.1, TEAD-YAP inh 48.5*, GPR151 activ 1.5 and MITF inh 17.2.
For CCNC(=O)/C(C#N)=C/c1c(Oc2ccccc2C)nc2ccccn2c1=O the results were FBW7 activator -0.1, TEAD-YAP inh 33.7*, GPR151 activ -5.6 and MITF inh 5.3.
Screening Cc1ccc(CCNC(=O)c2cc3c(s2)CS(=O)(=O)C3)cc1 returned FBW7 activator 0.1, TEAD-YAP inh 0.0, GPR151 activ -0.3 and MITF inh 4.7.
For OCCC1CCCCN1c1ccnc2c(-c3cccc(C(F)(F)F)c3)cnn12 (centres undefined) the results were FBW7 activator -0.2, TEAD-YAP inh 55.1*, GPR151 activ -1.5 and MITF inh -7.5.
O=C1CC(C(=O)Nc2nc3ccc(Cl)cc3s2)c2ccccc21 (centres undefined) was read as FBW7 activator -0.2, TEAD-YAP inh -1.8, GPR151 activ 1.6 and MITF inh -0.7.
`Nc1ccc(-c2cc3ccccc3oc2=O)cc1` gave FBW7 activator 0.2, TEAD-YAP inh 70.2*, GPR151 activ -0.2 and MITF inh -3.6.
